Test results from PubChem BioAssay (EPA / NIEHS).
Inconclusive results are not listed. More than one record can exist for a structure, and the calls need not agree. Activity calls are given as the source filed them. Rule for the calls, unless noted: active = hit-call score of the fitted dose curve at least 0.9, where 1 is the maximum; inactive = score below 0.9.

Experiments:
[1] = CCTE_Harrill_HTTr_Apoptosis_DMEM_24hr: (Pilot) CCTE's 24-hour Apoptosis Assessment for the High-Throughput Transcriptomics (HTTr) Platform, in MCF-7 cells cultured in DMEM + 10% fetal bovine serum, Harrill Lab (AID 2283983)
Outline: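 Caspase-3/7 activity read by high-content imaging (CellEvent Green reagent) 24 h after dosing. MCF-7 cells grown in DMEM with 10% FBS received an eight-point concentration series; fits were bidirectional versus DMSO.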

[2] = CCTE_Harrill_HTTr_Apoptosis_PRF_DMEM_6hr: (Pilot) CCTE's 6-hour Apoptosis Assessment for the High-Throughput Transcriptomics (HTTr) Platform, in MCF-7 cells cultured phenol red-free DMEM + 10% charcoal-stripped fetal bovine serum, Harrill Lab (AID 2283984)
Outline: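 Caspase-3/7 activity (CellEvent Green) read by high-content imaging 6 h after dosing, eight concentrations. Cells: MCF-7, phenol red-free DMEM with 10% charcoal-stripped serum. Curves fit both directions against DMSO.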

[3] = CCTE_Harrill_HTTr_Apoptosis_PRF_DMEM_12hr: (Pilot) CCTE's 12-hour Apoptosis Assessment for the High-Throughput Transcriptomics (HTTr) Platform, in MCF-7 cells cultured in phenol red-free DMEM + 10% charcoal-stripped fetal bovine serum, Harrill Lab (AID 2283985)
Outline: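 Caspase-3/7 activity by CellEvent Green high content imaging after 12 h compound exposure (eight concentrations) in MCF-7 grown in phenol red-free DMEM plus 10% charcoal-stripped serum; DMSO as baseline.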

[4] = CCTE_Harrill_HTTr_Apoptosis_PRF_DMEM_24hr: (Pilot) CCTE's 24-hour Apoptosis Assessment for the High-Throughput Transcriptomics (HTTr) Platform, in MCF-7 cells cultured in phenol red-free DMEM + 10% charcoal-stripped fetal bovine serum, Harrill Lab (AID 2283986)
Outline: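 Eight concentrations tested for 24 h on MCF-7 grown in charcoal-stripped serum, phenol red-free DMEM. High content imaging of CellEvent Caspase 3/7 Green signal gives apoptosis read-out, fitted both ways relative to DMSO.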

[5] = CCTE_Simmons_MITO_basal_resp_rate: CCTE's HepG2 Seahorse XF Respirometric Screening Assay at Basal Respiratory State, Simmons Lab (AID 2284001); settings: actives raise or lower the signal
Outline: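 Basal-phase OCR of HepG2 cells on a Seahorse XF96, analysed by bidirectional fit relative to DMSO vehicle; chemicals at 7 concentrations, 125 nM–100 uM final; three biological replicates; fenpyroximate and 2,4-dinitrophenol positive controls.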

[6] = CCTE_Simmons_MITO_inhib_resp_rate: CCTE's HepG2 Seahorse XF Respirometric Screening Assay at Inhibited Respiratory State [full ETC block], Simmons Lab (AID 2284006); settings: actives raise or lower the signal
Outline: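 This endpoint is the respiration rate remaining after rotenone/antimycin A block, in HepG2 cells on a Seahorse XF96. Chemicals spanned 125 nM–100 uM final, in three biological replicates. OCR was read every 6 minutes for 72 minutes and compared with DMSO vehicle.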

[7] = CCTE_Simmons_MITO_viability: CellTiter-Glo Viability Assessment for CCTE's HepG2 Seahorse XF Respirometric Screening Assay [post-hoc], Simmons Lab (AID 2284007; active = hit-call score of the fitted dose curve at least 0.9, where 1 is the maximum)
Outline: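 Luciferase-coupled ATP read-out after the Seahorse run: HepG2 cells treated 90 minutes with test chemical, 7-point series of 125 nM–100 uM final, in triplicate biological runs. Vehicle DMSO; dichlone as positive control over 8 concentrations.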

[8] = CCTE_Shafer_MEA_acute_firing_rate_mean: CCTE's Neural Acute Assay for Mean Firing Rate, Shafer Lab (AID 2284009);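 note: analyzed for loss of signal so actives lower firing rate relative to DMSO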
Outline: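 Rat cortical neuron cultures matured to DIV 13 or 15, equilibrated 20 min at 37 C, then recorded 40 min for baseline. Compound (0.03-40 uM) added and a further 40 min recorded; percent change in mean firing rate calculated per well.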

[9] = CCTE_Harrill_HTTr_Viability_MCF7: CCTE's 6-hour Cell Viability Assessment for the High-Throughput Transcriptomics (HTTr) Platform, in MCF-7 cells cultured in DMEM + 10% fetal bovine serum, Harrill Lab (AID 2284010)
Outline: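 Propidium iodide exclusion, imaged by high-content analysis, gauged viability after a six-hour exposure across eight concentrations. Cells were MCF-7 grown in DMEM with 10% fetal bovine serum; fits run in both directions against DMSO.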

[10] = CCTE_Harrill_HTTr_Apoptosis_MCF7: CCTE's 6-hour Apoptosis Assessment for the High-Throughput Transcriptomics (HTTr) Platform, in MCF-7 cells cultured in DMEM + 10% fetal bovine serum, Harrill Lab (AID 2284011)
Outline: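 MCF-7 cells in DMEM + 10% fetal bovine serum were exposed to chemicals for 6 hours over an eight-point dilution series. Caspase-3/7 activation was imaged by high content imaging with CellEvent Caspase 3/7 Green; bidirectional fitting used DMSO as baseline.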

[11] = CCTE_Shafer_MEA_acute_burst_number: CCTE's Neural Acute Assay for Single-Electrode Bursts, Shafer Lab (AID 2284013)
Outline: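 Percent change in single-electrode burst number per well, from 40-min recordings taken before and after adding compound (0.03-40 uM) to primary rat cortical neurons on MEA plates at DIV 13 or 15, 37 C.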

[12] = CCTE_Shafer_MEA_acute_burst_duration_mean: CCTE's Neural Acute Assay for Mean Burst Duration, Shafer Lab (AID 2284014);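 note: hits are decreases in mean burst duration relative to DMSO controls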
Outline: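 Rat cortical cultures, DIV 13/15; 40 min baseline, then 40 min with compound (0.03-40 uM), 37 C. Spikes: 300-5000 Hz band-pass, 8x rms threshold. Read-out: % change in mean single-electrode burst duration, DMSO-referenced, loss direction.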

[13] = CCTE_Shafer_MEA_acute_per_burst_spike_number_mean: CCTE's Neural Acute Assay for Average Number of Spikes Per Burst, Shafer Lab (AID 2284015);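 note: hits are decreases in mean spikes per burst versus baseline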
Outline: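 Percent change in mean spikes per single-electrode burst is compared between a 40 min baseline and a 40 min recording with compound (0.03-40 uM). Cultures were rat cortical neurons on MEA plates at DIV 13 or 15, recorded at 37 C, with DMSO as the negative control.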

[14] = CCTE_Shafer_MEA_acute_interburst_interval_mean: CCTE's Neural Acute Assay for Mean Interburst Interval, Shafer Lab (AID 2284016);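 note: percent change of mean interburst interval versus each well's own pre-dose baseline; curves fitted for decrease in interburst interval relative to DMSO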
Outline: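 Percent change in mean single-electrode interburst interval was calculated per well from 40 min recordings before and after compound (0.03-40 uM). Recordings were made at 37 C on rat cortical cultures at DIV 13 or 15, with spikes detected at 8x rms threshold.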

[15] = CCTE_Harrill_HTTr_CellCount_MCF7: CCTE's Cell Proliferation Assessment for the High-Throughput Transcriptomics (HTTr) Platform, Harrill Lab (AID 2284012; active = hit-call score of the fitted dose curve at least 0.9, where 1 is the maximum;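 note: cells exposed to compound for six hours; intended direction is loss of nuclei count meaning fewer cells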)
Outline: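 Cell count from high-content imaging of Hoechst-labeled nuclei serves as viability/growth readout. Chemicals were applied to MCF-7 cells in eight concentrations for six hours, with fitting in both directions relative to DMSO.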

Measured: AC50

CON=C(C(=O)OC)c1ccccc1CON=C(C)c1cccc(C(F)(F)F)c1
active: [5] 8730 nM | [6] 14800 nM | [8] 183 nM | [11] 191 nM | [13] 767 nM | [14] 4190 nM
not listed: [15]
inactive: all other assays above

CN(C)NC(=O)CCC(=O)O
inactive: [8] | [9] | [10] | [11] | [12] | [13] | [14]

CCOP(=S)(OCC)SCCSCC
not listed: [1] | [2] | [3] | [4] | [7] | [15]
inactive: all other assays above

COP(=O)(OC)C(O)C(Cl)(Cl)Cl (stereo not drawn)
inactive: [8] | [9] | [10] | [15] | [11] | [12] | [14]
active: [13] 2150 nM

CCCCN(CC)c1c([N+](=O)[O-])cc(C(F)(F)F)cc1[N+](=O)[O-]
inactive: [9] | [10]

CCCCOC(=O)[C@@H](C)Oc1ccc(Oc2ccc(C#N)cc2F)cc1
inactive: [5] | [6] | [7] | [9] | [10]

COc1cc(OC)nc(Sc2cccc(Cl)c2C(=O)O)n1
inactive: [8] | [9] | [10] | [11] | [12] | [13] | [14]

CSc1nnc(C(C)(C)C)c(=O)n1N
inactive: [9] | [10]

CNC(=O)ON=C(C)SC
inactive: [9] | [10]

CNC(=O)Oc1cccc2c1OC(C)(C)O2
inactive: [9] | [10] | [15]

CCOP(=S)(OCC)OC(Cl)C(Cl)(Cl)Cl (stereo not drawn)
inactive: [9] | [10] | [15]

CCOP(=O)(SC(C)CC)N1CCSC1=O (stereo not drawn)
inactive: [9] | [10]

O=C(O)c1cc(Oc2ccc(C(F)(F)F)cc2Cl)ccc1[N+](=O)[O-]
not listed: [1] | [2] | [3] | [4] | [5]
inactive: all other assays above

C#CC(C)(C)NC(=O)c1cc(Cl)cc(Cl)c1
inactive: [9] | [10]

CC1(C(=O)Nc2ccc(O)c(Cl)c2Cl)CCCCC1
inactive: [6] | [7] | [9] | [10]
active: [5] 29800 nM

CN(C)C(=O)Nc1cccc(C(F)(F)F)c1
inactive: [9] | [10]

CC(C)[C@H](C(=O)O[C@H](C#N)c1cccc(Oc2ccccc2)c1)c1ccc(Cl)cc1
active: [11] 928 nM
inactive: [8] | [9] | [10] | [12] | [13] | [14]

CCOP(=S)(OCC)Oc1cc(C)nc(C(C)C)n1
inactive: [9] | [10] | [15]

CN1COCN(Cc2cnc(Cl)s2)C1=N[N+](=O)[O-]
inactive: [8] | [9] | [10] | [11] | [12] | [13] | [14]

CC(Oc1cccc(Cl)c1)C(=O)O (stereo not drawn)
inactive: [9] | [10]

S=C1NCCN1
inactive: [9] | [10]

CCOP(=O)(OCC)Oc1cc(C)nc(C(C)C)n1
inactive: [9] | [10] | [15]

CCOP(=S)(OCC)Oc1ccc([N+](=O)[O-])cc1
inactive: [9] | [10] | [15]

CC(=NC#N)N(C)Cc1ccc(Cl)nc1
inactive: [8] | [9] | [10] | [15] | [11] | [12] | [13] | [14]

CSc1nc(NC(C)C)nc(NC(C)C)n1
inactive: [9] | [10] | [15]

COc1cccc(C(=O)NN(C(=O)c2cc(C)cc(C)c2)C(C)(C)C)c1C
inactive: [9] | [10] | [15]

COP(=O)(NC(C)=O)SC (stereo not drawn)
inactive: [8] | [9] | [10] | [15] | [11] | [12] | [13] | [14]
active: [13] 124 nM | [14] 54.4 nM

CCCSP(=O)(OCC)Oc1ccc(Br)cc1Cl (stereo not drawn)
inactive: [5] | [6] | [9] | [10] | [15]

Cc1ccn2nc(S(=O)(=O)Nc3c(F)cccc3F)nc2n1
inactive: [8] | [9] | [10] | [11] | [12] | [13] | [14]

CCOP(=S)(OCC)Oc1ccc2c(C)c(Cl)c(=O)oc2c1
active: [8] 1850 nM | [11] 1940 nM | [13] 3980 nM | [14] 4190 nM
inactive: [9] | [10] | [15] | [12]

CCC(=NOC/C=C/Cl)C1=C(O)CC(C2CCOCC2)CC1=O (stereo not drawn)
inactive: [9] | [10]

CCc1cnc(C2=NC(C)(C(C)C)C(=O)N2)c(C(=O)O)c1 (stereo not drawn)
inactive: [8] | [9] | [10] | [15] | [11] | [12] | [13] | [14]

CC1=NNC(=O)N(/N=C/c2cccnc2)C1
inactive: [8] | [9] | [10] | [15] | [11] | [12] | [13] | [14]

Nc1nc(N)nc(NC2CC2)n1
inactive: [9] | [10] | [15]

CCCCSP(=O)(SCCCC)SCCCC
inactive: [9] | [10]

Cc1cc(C2CC2)nc(Nc2ccccc2)n1
inactive: [9] | [10] | [15]

CNc1cnn(-c2cccc(C(F)(F)F)c2)c(=O)c1Cl
inactive: [9] | [10] | [15]
